Reference: the supplement of paper PMC8387472

Columns and labels:
Details in all cases: mESC; 2uM; 72 h treatment, harvest day 5
[1] = compound: O=C1Cc2c([nH]c3ccc(Br)cc23)-c2ccccc2N1 [Kenpaullone]; assay: fraction of microhomology deletions among edited reads; higher = more MH deletions
[2] = compound: O=c1c(-c2ccc(O)cc2)coc2cc(O)cc(O)c12 [Genistein]; assay: as above
[3] = compound: O=c1cc(N2CCOCC2)oc2c(-c3ccc4c(c3)OCCO4)csc12; assay: as above
[4] = compound: S=c1[nH]cnc2nc[nH]c12 [Mercaptopurine (6-MP)]; assay: as above
[5] = compound: S=c1nc[nH]c2nc[nH]c12 [6-Mercaptopurine (6-MP) Monohydrate]; assay: as above
[6] = compound: CC(=O)O/N=C1\C(=O)N(Cc2cc(Cl)ccc2Cl)c2ccc(Cl)cc21; assay: fraction of 1-bp insertions among edited reads; higher = more 1-bp insertion outcomes
[7] = compound: CC(C)(C#N)c1ccc(N2C(=O)OCc3cnc4ccc(-c5cnc6ccccc6c5)cc4c32)cc1; assay: as above
[8] = compound: CCCCOc1c(C(=O)c2c(F)cc(C)cc2F)c[nH]c2nncc1-2; assay: as above
[9] = compound: CCN1CCN(CC(=O)Nc2ccc(-c3cccc4c(=O)cc(N5CCOCC5)oc34)c3sc4ccccc4c23)CC1; assay: as above
[10] = compound: CCc1c2c(nc3ccc(OC(=O)N4CCC(N5CCCCC5)CC4)cc13)-c1cc3c(c(=O)n1C2)COC(=O)[C@]3(O)CC [Irinotecan HCl Trihydrate]; assay: as above
[11] = compound: CCn1c(=O)c(-c2ccc(Cl)cc2Cl)cc2cnc(Nc3ccc(N4CCNCC4)c(F)c3)nc21; assay: as above
[12] = compound: CNc1ccc([N+](=O)[O-])c(Nc2ccc3[nH]ncc3c2)n1; assay: as above
[13] = compound: CO[C@H]1/C=C/O[C@@]2(C)Oc3c(C)c(O)c4c(O)c(c(/C=N/N5CCN(C6CCCC6)CC5)c(O)c4c3C2=O)NC(=O)/C(C)=C\C=C\[C@H](C)[C@H](O)[C@@H](C)[C@@H](O)[C@@H](C)[C@H](OC(C)=O)[C@@H]1C [Rifapentine]; assay: as above
[14] = compound: COc1ccccc1-c1cc(Nc2cccc(CS(N)(=O)=O)c2)ncn1; assay: as above
[15] = compound: C[C@@H]1CN(CC(=O)Nc2ccc3c(c2)Cc2cccc(-c4cc(=O)cc(N5CCOCC5)o4)c2S3)C[C@H](C)O1; assay: as above
[16] = compound: Cc1cc(C)nc(SCC(=O)Nc2ncc(Cc3cccc4ccccc34)s2)n1; assay: as above
[17] = compound: Cc1ccc(C(=O)NCCCCCC(=O)Nc2ccccc2N)cc1; assay: as above
[18] = compound: Cc1cccc(CC(=O)N2CCc3c2ccc(-c2cn(C)c4ncnc(N)c24)c3F)n1; assay: as above
[19] = compound: NC(=O)c1ccc2nc(-c3ccc(Oc4ccc(Cl)cc4)cc3)[nH]c2c1 [Chk 2 inhibitor II (BML-277)]; assay: as above
[20] = compound: Nc1cc(F)ccc1NC(=O)c1ccc(CNC(=O)/C=C/c2cccnc2)cc1 [Tucidinostat (Chidamide)]; assay: as above

0.0 (DMSO control at this site: 1-bp insertion 0.463, MH deletion 0.339, edited 0.14) AGGATTACCGAGACCTACGCGAACCGAAATCGCTGTCCGGTGCGCAAGCAGGGCTGGCGTC
fraction of microhomology deletions among edited reads [1]: 0.22 | fraction of microhomology deletions among edited reads [2]: 0.34 | fraction of microhomology deletions among edited reads [3]: 0.384 | fraction of microhomology deletions among edited reads [4]: 0.288 | fraction of microhomology deletions among edited reads [5]: 0.282 | fraction of 1-bp insertions among edited reads [6]: 0.437 | fraction of 1-bp insertions among edited reads [7]: 0.497 | fraction of 1-bp insertions among edited reads [8]: 0.504 | fraction of 1-bp insertions among edited reads [9]: 0.175 | fraction of 1-bp insertions among edited reads [10]: 0.456 | fraction of 1-bp insertions among edited reads [11]: 0.394 | fraction of 1-bp insertions among edited reads [12]: 0.535 | fraction of 1-bp insertions among edited reads [13]: 0.468 | fraction of 1-bp insertions among edited reads [14]: 0.559 | fraction of 1-bp insertions among edited reads [15]: 0.793 | fraction of 1-bp insertions among edited reads [16]: 0.523 | fraction of 1-bp insertions among edited reads [17]: 0.498 | fraction of 1-bp insertions among edited reads [18]: 0.526 | fraction of 1-bp insertions among edited reads [19]: 0.495 | fraction of 1-bp insertions among edited reads [20]: 0.534

44.0 (DMSO control at this site: 1-bp insertion 0.181, MH deletion 0.512, edited 0.123) ACACATACCTTCTTCGAGGCAGCCAGCATGATGAGACAGGTCTCCCACAAACACATCGTGT
fraction of microhomology deletions among edited reads [1]: 0.473 | fraction of microhomology deletions among edited reads [2]: 0.525 | fraction of microhomology deletions among edited reads [3]: 0.537 | fraction of microhomology deletions among edited reads [4]: 0.499 | fraction of microhomology deletions among edited reads [5]: 0.523 | fraction of 1-bp insertions among edited reads [6]: 0.159 | fraction of 1-bp insertions among edited reads [7]: 0.185 | fraction of 1-bp insertions among edited reads [8]: 0.221 | fraction of 1-bp insertions among edited reads [9]: 0.0636 | fraction of 1-bp insertions among edited reads [10]: 0.21 | fraction of 1-bp insertions among edited reads [11]: 0.198 | fraction of 1-bp insertions among edited reads [12]: 0.251 | fraction of 1-bp insertions among edited reads [13]: 0.174 | fraction of 1-bp insertions among edited reads [14]: 0.233 | fraction of 1-bp insertions among edited reads [15]: 0.418 | fraction of 1-bp insertions among edited reads [16]: 0.192 | fraction of 1-bp insertions among edited reads [17]: 0.2 | fraction of 1-bp insertions among edited reads [18]: 0.282 | fraction of 1-bp insertions among edited reads [19]: 0.166 | fraction of 1-bp insertions among edited reads [20]: 0.238

7.0 (DMSO control at this site: 1-bp insertion 0.128, MH deletion 0.374, edited 0.098) TACTCAACCGAGACCTACGCGAACCGAAATCGTATGCCGGTGCGCAAGCAGGGCTGGCGTC
fraction of microhomology deletions among edited reads [1]: 0.436 | fraction of microhomology deletions among edited reads [2]: 0.476 | fraction of microhomology deletions among edited reads [3]: 0.43 | fraction of microhomology deletions among edited reads [4]: 0.401 | fraction of microhomology deletions among edited reads [5]: 0.367 | fraction of 1-bp insertions among edited reads [6]: 0.105 | fraction of 1-bp insertions among edited reads [7]: 0.131 | fraction of 1-bp insertions among edited reads [8]: 0.164 | fraction of 1-bp insertions among edited reads [9]: 0.113 | fraction of 1-bp insertions among edited reads [10]: 0.105 | fraction of 1-bp insertions among edited reads [11]: 0.111 | fraction of 1-bp insertions among edited reads [12]: 0.166 | fraction of 1-bp insertions among edited reads [13]: 0.135 | fraction of 1-bp insertions among edited reads [14]: 0.154 | fraction of 1-bp insertions among edited reads [15]: 0.226 | fraction of 1-bp insertions among edited reads [16]: 0.137 | fraction of 1-bp insertions among edited reads [17]: 0.144 | fraction of 1-bp insertions among edited reads [18]: 0.141 | fraction of 1-bp insertions among edited reads [19]: 0.131 | fraction of 1-bp insertions among edited reads [20]: 0.174

19.0 (DMSO control at this site: 1-bp insertion 0.121, MH deletion 0.101, edited 0.057) TCTGCAGGGGTCGGAACCCGGGGGCTAGGGCTATCCCGGGGGCTAGGGCTATTAGCGAACC
fraction of microhomology deletions among edited reads [1]: 0.221 | fraction of microhomology deletions among edited reads [2]: 0.186 | fraction of microhomology deletions among edited reads [3]: 0.125 | fraction of microhomology deletions among edited reads [4]: 0.238 | fraction of microhomology deletions among edited reads [5]: 0.163 | fraction of 1-bp insertions among edited reads [6]: 0.111 | fraction of 1-bp insertions among edited reads [7]: 0.0907 | fraction of 1-bp insertions among edited reads [8]: 0.0994 | fraction of 1-bp insertions among edited reads [9]: 0.0438 | fraction of 1-bp insertions among edited reads [10]: 0.0969 | fraction of 1-bp insertions among edited reads [11]: 0.131 | fraction of 1-bp insertions among edited reads [12]: 0.0931 | fraction of 1-bp insertions among edited reads [13]: 0.103 | fraction of 1-bp insertions among edited reads [14]: 0.0834 | fraction of 1-bp insertions among edited reads [15]: 0.27 | fraction of 1-bp insertions among edited reads [16]: 0.0666 | fraction of 1-bp insertions among edited reads [17]: 0.123 | fraction of 1-bp insertions among edited reads [18]: 0.087 | fraction of 1-bp insertions among edited reads [19]: 0.0625 | fraction of 1-bp insertions among edited reads [20]: 0.116
